Measured values from PubChem BioAssay (Tox21).
Records with an inconclusive call do not appear. Activity calls are given as the source filed them. Unless noted, calls follow the shape of the dose curve; as a rule, active = well fitted curve in the direction sought with a large enough effect in the repeat runs; inconclusive = weak or mixed curves; inactive = no such curve, though single readings can be large; an effect the other way counts as inactive or inconclusive.

Experiments:
[1] = qHTS assay to identify small molecule agonists of the RXR signaling pathway - cell viability counter screen (AID 1159529); also: nearly all actives have a fitted effect of over 50% in size; also: potency is read from the fitted curve at half-maximal effect
Outline: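 RXR-alpha-UAS-bla HEK 293T cells in medium with 2% charcoal-stripped FBS were preincubated 5 hr, then exposed to compounds for 16 hr at 37 C. Viability was read as CellTiter-Glo luminescence after 30 min at room temperature.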

[2] = qHTS assay to identify small molecule antagonists of the retinoid acid receptor (RAR) signaling pathway - cell viability counter screen (AID 1159551); also: nearly all actives have a fitted effect of over 35% in size
Outline: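 C3RL4 RARE-luciferase line; cpds + retinol 1 uM final, 6 h, 37 C/5% CO2; CellTiter-Glo ATP luminescence, 30 min RT.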

[3] = qHTS assay to identify small molecule antagonists of the retinoic acid receptor (RAR) signaling pathway (AID 1159552; also: nearly all actives have a fitted effect of over 50% in size)
Outline: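 RARE-luc C3RL4 cells; cpds + 1 uM (final) retinol, 6 hr, 37 C/5% CO2; luciferase reagent, 30 min RT, luminescence readout. Inhibitors of retinol-driven signal scored.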

[4] = qHTS assay to identify small molecule agonists of the retinoic acid receptor (RAR) signaling pathway (AID 1159553); conditions: C3RL4 RARE luciferase reporter, agonist, 6 h; activation: at 73.3 µM (top of the series) unless noted
Outline: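 RARE-luc C3RL4 cells; overnight attachment 37 C/5% CO2; compound (DMSO) 6 hr; luciferase reagent, 30 min RT; luminescence read-out.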

[5] = qHTS assay to identify small molecule antagonists of the estrogen related receptor (ERR) signaling pathway from Tox21 library - cell viability counter screen (AID 1224834); also: nearly all actives have a fitted effect of over 30% in size; also: potency is read from the fitted curve at half-maximal effect
Outline: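 Multiplexed viability counter screen in ERR cells: 17.5 h compound exposure at 37 C, CellTiter-Fluor added, 30 min at 37 C/5% CO2, fluorescence read.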

[6] = qHTS assay to identify small molecule agonists of the constitutive androstane receptor (CAR) signaling pathway - cell viability counter screen (AID 1224836); also: nearly all actives have a fitted effect of over 45% in size; also: potency is read from the fitted curve at half-maximal effect
Outline: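 HepG2 cells stably carrying hCAR and a CYP2B6-2.2kb reporter were plated 4 h, then given compounds at 15 concentrations plus PK11195 (final 0.75 uM). After 23 h at 37 C, viability was read by CellTiter-Fluor fluorescence.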

[7] = qHTS assay to identify small molecule antagonists of the constitutive androstane receptor (CAR) signaling pathway - cell viability counter screen (AID 1224837); also: nearly all actives have a fitted effect of over 45% in size; also: potency is read from the fitted curve at half-maximal effect
Outline: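 Read-out: CellTiter-Fluor fluorescence after 23 hr at 37 C/5% CO2. Cells: HepG2 double-stable for hCAR and CYP2B6-2.2kb. Compounds tested at 15 concentrations in the presence of CITCO, final concentration 50 nM.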

[8] = target: Nuclear receptor subfamily 1 group I member 3 (Homo sapiens) (UniProt Q14994); test: qHTS assay to identify small molecule agonists of the constitutive androstane receptor (CAR) signaling pathway (AID 1224839); also: nearly all actives have a fitted effect of over 15% in size; also: potency is read from the fitted curve at half-maximal effect;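 as to activation: HepG2 cells stably carrying human CAR and a CYP2B6 luciferase reporter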
Outline: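 HepG2 cells stably expressing hCAR and a CYP2B6-2.2kb luciferase reporter were treated with compounds at 15 concentrations plus 0.75 uM PK11195 (final) for 24 h at 37 C; luminescence was read after ONE-Glo addition.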

[9] = qHTS assay to identify small molecule antagonists of the estrogen related receptor signaling pathway with the pleiotropic PPARgamma coactivator (PGC) from Tox21 10K library - cell viability counter screen (AID 1224840; active = well fitted cell-killing curve with a large enough effect in the repeat runs, not every such curve was filed as active; also: nearly all actives have a fitted effect of over 40% in size)
Outline: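 Fluorescence read-out of CellTiter-Fluor viability reagent, added after cells had been exposed to compound in DMSO for 17.5 h at 37 C; 30 min development at 37 C/5% CO2. Cells: PGC/ERR line, 2,000/well.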

[10] = target: Thyrotropin receptor (Homo sapiens) (UniProt P16473); test: qHTS assay to identify small molecule agonists of the thyroid stimulating hormone receptor (TSHR) signaling pathway (AID 1224843; calls by dose curve; also: nearly all actives have a fitted effect of over 45% in size)
Outline: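 Agonist-mode screen: TSHR HEK293 cells received test chemicals for half an hour at room temperature, then HTRF cAMP detection reagents for one hour prior to fluorescence measurement. Each chemical ran as a 15-concentration series, triplicated.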

[11] = qHTS assay to identify small molecule agonists of the hypoxia (HIF-1) signaling pathway - cell viability counter screen (AID 1224844; calls by dose curve; also: nearly all actives have a fitted effect of over 50% in size; also: potency is read from the fitted curve at half-maximal effect)
Outline: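 CellTiter-Glo luminescence read-out, 30 min RT, taken in the same wells as the beta-lactamase HRE reporter assay; HRE-bla ME-180 cells, 0.5% dialyzed FBS, 17 hr compound treatment at 37C, 5% CO2.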

[12] = target: Nuclear receptor subfamily 1 group I member 3 (Homo sapiens) (UniProt Q14994); test: qHTS assay to identify small molecule antagonists of the constitutive androstane receptor (CAR) signaling pathway (AID 1224838); also: nearly all actives have a fitted effect of over 40% in size; also: potency is read from the fitted curve at half-maximal effect
Outline: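 Read-out: ONE-Glo luciferase luminescence after 30 min at room temperature. HepG2-CYP2B6-hCAR double-stable cells, compounds in 15-point titration plus 50 nM CITCO final, 24 h at 37 C/5% CO2.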

[13] = qHTS assay to identify small molecule antagonists of the estrogen related receptor signaling pathway with the pleiotropic PPARgamma coactivator (PGC) from Tox21 10K library (AID 1224841; call rule not given here; also: actives are mostly falling curves and most rising ones were filed inactive; nearly all actives have a fitted effect of over 50% in size; also: potency is read from the fitted curve at half-maximal effect)
Outline: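 Luminescence read-out (One-Glo luciferase reagent, 30 min at room temperature) from PGC/ERR cells exposed to DMSO-dissolved test compounds for 18 h at 37 C; cells, 2,000 per well, had been preincubated 6 h before compound transfer.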

[14] = qHTS assay to identify small molecule agonists of the estrogen related receptor signaling pathway with the pleiotropic PPARgamma coactivator (PGC) from Tox21 10K library (AID 1224842); also: nearly all actives have a fitted effect of over 15% in size
Outline: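 PGC/ERR reporter cell line, 2,000 cells per well, incubated 6 h at 37 C before 23 nL compound in DMSO was added. After 18 h at 37 C, One-Glo luminescence read following 30 min at room temperature.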

[15] = target: Luciferin 4-monooxygenase (Photinus pyralis) (UniProt P08659); test: qHTS assay to identify small molecule inhibitors of firefly luciferase (AID 1224835); also: nearly all actives have a fitted effect of over 25% in size; also: potency is read from the fitted curve at half-maximal effect
Outline: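 Biochemical qHTS: compounds run as interplate titrations against purified firefly enzyme, with D-luciferin and ATP each at its KM concentration. Light output recorded by CCD imaging.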

[16] = qHTS assay to identify small molecule antagonists of the estrogen related receptor (ERR) signaling pathway - cell viability counter screen (AID 1224818)
Outline: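 Fluorescence from CellTiter-Fluor, read 30 min after reagent addition at 37 C, measured viability of ERR cells exposed to compounds for 17.5 h. Cells had settled 6 h before dosing.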

[17] = qHTS assay to identify small molecule antagonists of the estrogen related receptor (ERR) signaling pathway (AID 1224819)
Outline: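 Luminescence readout (One-Glo, 30 min, RT) of ERR cell line after 18 h compound exposure at 37 C; cells seeded 2,000/well, pre-incubated 6 h, compounds pinned from DMSO stocks.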

[18] = qHTS assay to identify small molecule agonists of the estrogen related receptor (ERR) signaling pathway (AID 1224820)
Outline: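 An ERR cell line provided by NTP was seeded at 2,000 cells per well and allowed to settle for 6 h before compounds in DMSO were added. After 18 h at 37 C, luciferase activity was measured by One-Glo luminescence.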

Measured: Potency

Chain of Nuclear receptor subfamily 1 group I member 3 (Homo sapiens) (Q14994 whole entry, looked up): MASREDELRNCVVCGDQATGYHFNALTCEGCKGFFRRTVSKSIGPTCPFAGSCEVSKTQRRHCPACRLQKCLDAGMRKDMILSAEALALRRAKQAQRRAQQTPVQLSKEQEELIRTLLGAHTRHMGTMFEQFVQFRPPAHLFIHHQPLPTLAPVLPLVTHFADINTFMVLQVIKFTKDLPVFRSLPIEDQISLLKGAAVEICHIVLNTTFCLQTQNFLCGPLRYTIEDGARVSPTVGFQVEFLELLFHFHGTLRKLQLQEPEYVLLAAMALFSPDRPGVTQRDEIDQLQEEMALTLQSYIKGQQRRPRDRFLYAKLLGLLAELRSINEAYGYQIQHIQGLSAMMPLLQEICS
Chain of Luciferin 4-monooxygenase (Photinus pyralis) (P08659 whole entry, looked up): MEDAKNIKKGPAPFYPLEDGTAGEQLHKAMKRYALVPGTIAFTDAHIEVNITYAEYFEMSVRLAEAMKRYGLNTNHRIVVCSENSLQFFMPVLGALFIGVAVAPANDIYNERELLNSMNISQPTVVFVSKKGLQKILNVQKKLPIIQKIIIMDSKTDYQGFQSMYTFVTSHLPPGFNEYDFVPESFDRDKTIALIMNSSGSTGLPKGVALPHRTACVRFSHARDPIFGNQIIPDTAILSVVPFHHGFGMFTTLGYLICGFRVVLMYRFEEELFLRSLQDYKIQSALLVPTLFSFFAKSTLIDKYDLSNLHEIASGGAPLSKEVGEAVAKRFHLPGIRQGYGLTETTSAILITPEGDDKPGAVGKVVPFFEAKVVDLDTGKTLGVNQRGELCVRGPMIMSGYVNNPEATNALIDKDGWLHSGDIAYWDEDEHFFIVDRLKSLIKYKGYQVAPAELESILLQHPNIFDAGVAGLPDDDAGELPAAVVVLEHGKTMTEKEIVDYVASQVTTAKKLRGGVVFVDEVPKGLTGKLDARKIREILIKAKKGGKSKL
Chain of Thyrotropin receptor (Homo sapiens) (P16473 whole entry, looked up): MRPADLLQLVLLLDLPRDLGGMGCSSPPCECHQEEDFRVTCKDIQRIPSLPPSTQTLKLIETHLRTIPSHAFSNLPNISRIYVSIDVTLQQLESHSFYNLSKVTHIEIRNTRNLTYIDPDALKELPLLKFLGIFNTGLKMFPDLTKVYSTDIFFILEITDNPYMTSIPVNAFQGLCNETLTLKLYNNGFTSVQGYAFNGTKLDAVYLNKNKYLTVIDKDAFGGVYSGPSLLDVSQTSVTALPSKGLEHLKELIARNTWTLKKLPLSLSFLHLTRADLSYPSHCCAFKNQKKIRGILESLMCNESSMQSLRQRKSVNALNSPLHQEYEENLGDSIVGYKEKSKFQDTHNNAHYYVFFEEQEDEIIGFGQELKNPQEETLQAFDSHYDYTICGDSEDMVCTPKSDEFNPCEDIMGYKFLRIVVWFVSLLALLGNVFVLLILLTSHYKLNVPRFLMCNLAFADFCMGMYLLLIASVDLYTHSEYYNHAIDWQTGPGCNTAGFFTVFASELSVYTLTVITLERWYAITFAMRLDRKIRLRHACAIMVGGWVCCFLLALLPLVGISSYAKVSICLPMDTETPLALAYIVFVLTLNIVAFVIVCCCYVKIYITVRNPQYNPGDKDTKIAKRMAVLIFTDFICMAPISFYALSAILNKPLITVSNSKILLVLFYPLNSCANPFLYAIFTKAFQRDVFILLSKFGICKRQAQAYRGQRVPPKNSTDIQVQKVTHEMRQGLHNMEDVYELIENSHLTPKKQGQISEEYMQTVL

CCC(=O)OC(=O)CC
inactive: [2] | [3] | [4] | [5] | [6] | [7] | [8] | [9] | [10]
active: [1] 43.3 µM

CCn1c2ccccc2c2cc([N+](=O)[O-])ccc21
inactive: [1] | [2] | [3] | [4] | [5] | [6] | [7] | [9] | [11]

O=S(=O)(O)c1ccccc1/C=C/c1ccc(-c2ccc(/C=C/c3ccccc3S(=O)(=O)O)cc2)cc1
inactive: [1] | [2] | [3] | [4] | [5] | [12] | [8] | [9] | [13] | [14] | [10] | [11]

COC(C)=O
inactive: [1] | [2] | [3] | [4] | [5] | [6] | [7] | [8] | [9]

[Cl][Pt-2]([Cl])([Cl])[Cl]
inactive: [1] | [2] | [4] | [6] | [7] | [12] | [14] | [11]

CC/C=C\CCCCCO
inactive: [1] | [2] | [5] | [15] | [6] | [7] | [12] | [8] | [9] | [13] | [10] | [11]

CC(C)NC[C@@H](O)COc1ccc(CC(N)=O)cc1
inactive: [1] | [2] | [4] | [5] | [15] | [6] | [7] | [9] | [10] | [11]

CC(N=C(NC#N)Nc1ccncc1)C(C)(C)C (stereo unspecified)
inactive: [1] | [2] | [4] | [16] | [17] | [18] | [6] | [7] | [9] | [10] | [11]

NC(=S)NC(N)=S
inactive: [1] | [2] | [3] | [5] | [15] | [6] | [7] | [8] | [9] | [10] | [11]

CCOc1ccc2ccccc2c1C(=O)N[C@@H]1C(=O)N2[C@@H]1SC(C)(C)[C@@H]2C(=O)O
inactive: [1] | [2] | [4] | [5] | [15] | [6] | [7] | [9] | [13] | [14] | [10] | [11]

CC(=O)Oc1cc2c(s1)CCN(C(C(=O)C1CC1)c1ccccc1F)C2 (stereo unspecified)
inactive: [1] | [2] | [4] | [5] | [15] | [6] | [7] | [9] | [13] | [14] | [10]

CC(C)(C)c1ccc(C(O)CCCN2CCC(C(O)(c3ccccc3)c3ccccc3)CC2)cc1 (stereo unspecified)
active: [1] 7.56 µM | [5] 11.9 µM | [6] 23.7 µM | [7] 26.6 µM | [12] 26.6 µM | [11] 21.3 µM
inactive: [2] | [3] | [8]

OC[C@H]1O[C@H](O[C@H]2O[C@H](CO)[C@@H](O)[C@H](O)[C@H]2O)[C@H](O)[C@@H](O)[C@@H]1O
inactive: [1] | [2] | [4] | [15] | [6] | [7] | [9] | [13] | [14] | [10] | [11]

O=C1CCCCCCCCCCCCCCCO1
inactive: [1] | [2] | [3] | [15] | [6] | [7] | [8] | [9] | [13] | [14] | [10] | [11]

O=C(O)c1cccc(C(F)(F)F)c1
inactive: [1] | [2] | [5] | [15] | [6] | [7] | [12] | [8] | [9] | [13] | [14] | [10] | [11]

CCC(CC)(CC(=O)Nc1cccc(/C=C/c2nc(C3CCC3)cs2)c1)C(=O)O
active: [15] 2.75 µM | [8] 23.7 µM
inactive: [1] | [2] | [3] | [6] | [7] | [12] | [9] | [11]

Clc1ccnc(Cl)n1
inactive: [1] | [2] | [3] | [5] | [15] | [6] | [7] | [12] | [8] | [9] | [14]

O=C1CCc2ccc(OCCCCN3CCN(c4cccc(Cl)c4Cl)CC3)cc2N1
active: [1] 23.9 µM | [13] 11.9 µM
inactive: [2] | [3] | [4] | [12] | [8] | [14]

COc1ccc(NC(=O)CC(C)=O)cc1
inactive: [1] | [2] | [3] | [5] | [15] | [6] | [7] | [12] | [8] | [9] | [10] | [11]
